Measured values from PubChem BioAssay AID504937 (National Center for Advancing Translational Sciences (NCATS), 2011).
About 20 (0.006%) of roughly 340,000 compounds were called active. The sample holds actives, similar compounds and a random draw of the others, so the mix is not that of the screen. Unmarked numbers belong to inactive results. Calls follow the shape of the dose curve; as a rule, active = well fitted inhibition curve with a large enough effect; inconclusive = small, poorly fitted or top-dose-only effect; inactive = no such curve, though single readings can be large or run the other way.

target: Sphingomyelin phosphodiesterase (Homo sapiens) (UniProt P17405); test: Inhibitors of Secretory Acid Sphingomyelinase (S-ASM): qHTS; conditions: placental ASM, HMU-PC fluorogenic substrate, 60 min; series mostly up to 57.5 µM; activity change, negative = inhibition: at the top concentration
Sequence (P17405 47-631 limits assumed): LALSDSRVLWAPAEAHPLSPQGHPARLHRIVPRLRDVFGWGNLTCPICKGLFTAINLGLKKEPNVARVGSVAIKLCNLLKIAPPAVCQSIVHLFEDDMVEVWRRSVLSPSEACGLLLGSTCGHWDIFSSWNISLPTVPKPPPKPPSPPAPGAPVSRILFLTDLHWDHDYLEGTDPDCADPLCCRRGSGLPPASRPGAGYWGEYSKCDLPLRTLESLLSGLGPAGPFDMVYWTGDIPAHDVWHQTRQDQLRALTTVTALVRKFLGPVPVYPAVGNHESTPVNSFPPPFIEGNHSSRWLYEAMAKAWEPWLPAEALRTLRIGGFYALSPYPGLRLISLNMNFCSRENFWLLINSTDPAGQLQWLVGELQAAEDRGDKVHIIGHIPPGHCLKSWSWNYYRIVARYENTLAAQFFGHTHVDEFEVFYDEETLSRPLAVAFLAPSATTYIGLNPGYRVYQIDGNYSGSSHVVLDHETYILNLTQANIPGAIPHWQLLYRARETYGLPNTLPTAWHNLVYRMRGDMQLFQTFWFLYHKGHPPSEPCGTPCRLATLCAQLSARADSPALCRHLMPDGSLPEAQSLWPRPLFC
Text: Atherosclerosis is the underlying process for cardiovascular disease and thus is a major contributor to disease burden in the population. […] Thus, selective small molecule inhibitors of S-ASM should block LDL modification and reduce aortic LDL retention and may serve as new agents for the treatment of atherosclerosis. In a collaboration between National Heart, Lung, and Blood Institute and the NCGC a high-throughput amenable screen was developed to identify potent and selective small molecule inhibitors of S-ASM. This enzymatic, fluorescent screen uses an ASM enzyme preparation derived from human placenta and was tested against the NIH Molecular Libraries Small Molecule Repository (MLSMR). NIH Chemical Genomics Center [NCGC] NIH Molecular Libraries Probe Centers Network [MLPCN] MLPCN Grant: MH093173-01 Assay Submitter (PI): Alan Remaley, National Heart, Lung, and Blood Institute and Wei Zhen, NIH Chemical Genomics Center
Two microliters of ASM enzyme (1:150 dilution from stock) are dispensed in 1536-well plate. 23 nL of compound and control are pinned into assay plate using the Kalypsys pintool. The plates are then incubated for 10 minutes at ambient room temperature. Then, 2 uL of the flurogenic substrate, HMU-PC0, (9 uM final) are added to the plate. An incubation for 60 minutes takes place at 37 masculineC. After that, 4 uL of stop solution is added to raise the pH to 10 to end the kinetic reaction. Plate is read on ViewLux, with detection set at Ex = 386 (10) nm and Em = 447 (10) nm.
Potency is read from the fitted curve at half-maximal effect.

| Structure (SMILES) | activity change, negative = inhibition | Potency |
| --- | --- | --- |
| Cc1cc(OCC(=O)N(C)c2c(N)n(Cc3ccccc3)c(=O)[nH]c2=O)c(C(C)C)cc1Cl | 4.87% | – |
| O=C1COc2c1ccc(O)c2O | 3.65% | – |
| C=CCN1C(=O)c2ccc(C(=O)N3CCC(C(=O)OCC)CC3)cc2C1=O | -2.79% | – |
| COc1cc(OC)cc(C(=O)Nc2nnc(SCC(=O)NCC3CCCO3)s2)c1 (stereo unspecified) | -1.35% | – |
| COc1cc(/C=C2\SC(=S)N(Nc3ncc(C(F)(F)F)cc3Cl)C2=O)cc(OC)c1OC | – | 28.2 µM (active) |
| Cc1ccc(S(=O)(=O)NC(C)C(=O)NCc2ccc(Cl)cc2)cc1 (stereo unspecified) | 0.606% | – |
| Cn1c(=O)n(C)c(=O)n(CC(=O)N2CCCCC2)c1=O | -0.0512% | – |
| COc1ccc(C2/C=C\CN(CC(C)C)CC(=O)N2Cc2ccc(F)cc2)cc1 (stereo unspecified) | -2.65% | – |
| S=c1[nH]nc(Nc2ccccc2)s1 | -1.24% | – |
| COc1ccc([C@H]2CC(=O)C=C(c3ccc(OC(F)(F)F)cc3)C2)cc1OC | -15.4% | – |
| COc1ccc(CNC(=O)CN(C(=O)c2csnn2)c2cnc3ccccc3c2)cc1 | 21.4% | – |
| COc1ccc(C(=O)N(C)CC(O)c2ccccc2)cc1OC1CCN(C(C)=O)CC1 (stereo unspecified) | 5.69% | – |
| CSc1nnc(-c2ccc(C(F)(F)F)cn2)o1 | -0.446% | – |
| Cc1nn(Cc2ccc(C(=O)N3N=C(C(F)F)CC3(O)C(F)F)cc2)c(C)c1[N+](=O)[O-] (stereo unspecified) | -1.95% | – |
| Cc1c(C)c2c(OCC(=O)N[C@@H](C(=O)O)c3ccccc3)cc3c(c2oc1=O)CCC(C)(C)O3 | 70.3% | – |
| O=C(N/N=C/c1cccc2cccnc12)[C@H]1C[C@@H]1c1ccccc1 | -2.45% | – |
| COc1ccc(C(C(=O)NC2CCCCC2)N(C(=O)Cc2c[nH]c3ccccc23)c2ccccc2)cc1OC (stereo unspecified) | -5.66% | – |
| COc1cccc(NC(=O)CSc2nnc(Cc3ccc(OC)c(OC)c3)o2)c1 | -3.18% | – |
| CCOC(=O)c1c(C2CC2)csc1NC(=O)CSCc1c(C)noc1C | -10.2% | – |
| Cc1ccc(C(=O)NCC(=O)NCc2cc(=O)n(C)c(=O)n2C)cc1 | 0.0892% | – |
| CC[C@@]12C(=O)N(c3ccccc3)C(=O)N1[C@H](c1ccc(Br)cc1)[C@@H]1C(=O)N(C(C)(C)C)C(=O)[C@@H]12 | -4.51% | – |
| C=CCC(Nc1ccccc1)c1cccc(OC)c1OC (stereo unspecified) | 0.351% | – |
| CC/C(Cc1ccccc1)=N/NC(=O)CCn1nnc2ccccc21 | -1.28% | – |
| O=C(Nc1cccnc1Oc1ncnc2cc(Cl)ccc12)c1ccc(F)cc1 | -1.19% | – |
| CCC(CC)C(=O)Nc1ccc(S(=O)(=O)Nc2nccs2)cc1 | 3.8% | – |
| CSCCC(NC(N)=O)C(=O)N(C)CC(=O)Nc1ccc(C)cc1 (stereo unspecified) | 2.8% | – |

| Structure (SMILES) | activity change, negative = inhibition | Potency |
| --- | --- | --- |
| CCOc1ncccc1C(=O)OCC(=O)Nc1cccc(S(=O)(=O)N2CCCCCC2)c1 | -0.366% | – |
| O=C(NCC(=O)N(CC1CCCO1)C(C(=O)NC1CCCCC1)c1ccccc1)c1ccco1 (stereo unspecified) | -1.66% | – |
| COCc1c(C(=O)N/N=C(\C)c2ccncc2)nnn1-c1nonc1N | 2.13% | – |
| CCOC(=O)C1=CN(Cc2ccc(Br)cc2)S(=O)(=O)N(C)C1C (stereo unspecified) | -9.71% | – |
| Cc1cccc(C(=O)O)c1[N+](=O)[O-] | -0.0655% | – |
| O=S(=O)(NCCCN1CCOCC1)c1ccc(F)c(Cl)c1 | 3.19% | – |
| COC(=O)[C@@H]1C[C@@]2(O)[C@H](O)[C@H](O)[C@H](O)C[C@H]2N1Cc1ccc(C)s1 | 2.02% | – |
| O=S(=O)(c1ccccc1)N1CCC(c2ccccc2)CC1 | 0.311% | – |
| O=C(NNS(=O)(=O)c1ccc(F)cc1)C1CCCCC1 | -0.201% | – |
| CC(C)Cn1cnc2c1c(=O)n(CC(=O)NN)c(=O)n2Cc1ccccc1 | -3.33% | – |
| CC(=O)c1cccc(NC(=O)C2CCCN(S(=O)(=O)c3cccc4nonc34)C2)c1 (stereo unspecified) | 5.69% | – |
| COc1ccc(SCCN2CCN(CC(C)C)CCC2=O)cc1 | -3.87% | – |
| COc1ccc(NC(=O)NN2CCN(C)CC2)c(OC)c1 | -3.22% | – |
| COC(=O)C1=C(C)N(C)C(C)=C(C(=O)OC)C1c1cccc(Br)c1 | -20.8% | – |
| Cc1ccc(-c2nc(C)sc2CC(=O)OCC(=O)Nc2c(F)cccc2F)cc1 | 4% | – |
| O=C1c2ccccc2C2=Nc3ccccc3SC(c3ccccc3F)C12 (stereo unspecified) | -27.7% | – |
| CCOC(=O)c1cc(S(=O)(=O)NCCc2ccc(OC)c(OC)c2)cn1C | 0.167% | – |
| COc1ccccc1CCNS(=O)(=O)c1cc2c3c(c1)C(C)C(=O)N3CCC2 (stereo unspecified) | 4.58% | – |
| CC(=O)N1c2ccc(S(=O)(=O)N(C)CC(=O)N(C)Cc3ccccc3)cc2CC1C (stereo unspecified) | -1.44% | – |
| Cc1ccsc1/C=N/NC(=O)Cc1cc(=O)[nH][nH]1 | 0.0426% | – |
| CCCn1c(C)cc(C(=O)COC(=O)c2c(C)nn(-c3ccccc3)c2C)c1C | -4.51% | – |
| Cc1ccc(S(=O)(=O)Nc2ccccc2CNc2c(C)n(C)n(-c3ccccc3)c2=O)cc1 | -0.0525% | – |
| CC1C(=O)N2CCCc3cc(S(=O)(=O)NCc4ccc(F)cc4)cc1c32 (stereo unspecified) | 2.3% | – |
| CCOC(=O)C1CCN(C(=O)C2CCN(S(=O)(=O)CC)CC2)CC1 | 1.4% | – |
| COc1ccc(CN2CCOC2=O)cc1OC | -0.898% | – |
